A selection: hits, their analogues and other compounds. The true share with any hit is near 31%.
CYP2C9 activ = increases human cytochrome P450 2C9 activity; 1.4% of 96,000 active; AID 1024; activation factor at 5 µM; P11712; recombinant CYP2C9, luciferin-H conversion, luminescence; active compounds read high; factor 1 = untreated enzyme, 0 = blocked;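 active means activation factor of 2 or more for CYP2C9 at a 5 µM dose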;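 further: 0 = sulfaphenazole-blocked wells and 1 = vehicle-only wells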
CYP2C19 inhib = human CYP2C19 inhibition; inhibition, % at 5 µM; P33261; CYP2C19 Supersomes, luciferin-H EGE luminescence, 30 min; AID 778; 21% of 96,000 active;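 active means CYP2C19 inhibition above a set limit at 5 µM in the primary screen, cut at about 50% in these data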;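 further: plate controls were negative control wells for no effect and 2.5 mM tranylcypromine positive control for full effect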
Target sequence (P33261 whole entry, looked up): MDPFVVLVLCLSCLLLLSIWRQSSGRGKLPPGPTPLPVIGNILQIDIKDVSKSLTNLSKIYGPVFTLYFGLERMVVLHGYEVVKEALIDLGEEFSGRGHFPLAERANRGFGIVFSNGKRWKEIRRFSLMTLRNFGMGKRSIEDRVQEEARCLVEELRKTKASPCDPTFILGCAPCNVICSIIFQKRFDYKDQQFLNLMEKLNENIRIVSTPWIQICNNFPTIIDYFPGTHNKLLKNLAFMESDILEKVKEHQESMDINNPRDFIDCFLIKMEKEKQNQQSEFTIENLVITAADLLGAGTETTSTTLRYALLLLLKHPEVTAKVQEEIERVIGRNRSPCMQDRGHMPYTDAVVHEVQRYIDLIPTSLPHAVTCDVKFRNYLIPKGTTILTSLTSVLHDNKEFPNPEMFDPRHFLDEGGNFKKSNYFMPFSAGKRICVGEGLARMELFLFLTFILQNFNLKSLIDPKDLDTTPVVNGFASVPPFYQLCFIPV
CYP2C9 inhib = inhibitors of human CYP2C9 | P11712 | CYP2C9 Supersomes, luciferin-H conversion, luminescence | inhibition, % at 5 µM | 20% of 96,000 active;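 active means blocking of liver enzyme CYP2C9 beyond about 50% at 5 µM, limit read from the data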
CYP2C19 act = activators of human cytochrome P450 2C19; activation factor at 5 µM; AID 1025; recombinant CYP2C19, luciferin-H EGE luminescence; active compounds read high; 0 = fully inhibited enzyme, 1 = untreated enzyme; 96,000 tested, under 10 active; P33261;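 active means activation factor of at least 2 at 5 µM in the primary screen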;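 further: 0 = wells with 2.5 mM tranylcypromine and 1 = vehicle-only wells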
The depositor's hits bear a star.

SMILES | CYP2C9 activ | CYP2C19 inhib | CYP2C9 inhib | CYP2C19 act
Cc1cc(C)c2c(=O)n(CC(=O)NCCCN3CCN(c4ccccc4F)CC3)sc2n1 | 0.3 | 38.4 | 65.2* | 0.6
Cc1ccc2nc(NCCO)nc(-c3ccccc3)c2c1 | 0.7 | 10.9 | 33.0 | 0.9
Cn1c(=O)c2c(ncn2CC(N)=O)n(C)c1=O | 1.2 | -5.4 | -17.2 | 1.1
CCOC(=O)c1c(C)[nH]c(C(=O)OC)c1CCC(=O)OC | 0.9 | 23.4 | 13.1 | 0.8
Cc1cccc(CN2C(=O)N/C(=C/c3cc(C)n(-c4cc(C)ccn4)c3C)C2=O)c1 | 0.4 | 44.9 | 61.2* | 0.6
O=C(CCn1c(=O)[nH]c2ccsc2c1=O)Nc1ccc(F)c(F)c1 | 0.4 | 37.9 | 55.1* | 0.6
CC(CN1CCN(c2ccccc2)CC1)c1ccccc1 (stereo not drawn) | 0.9 | 31.4 | 8.4 | 0.7
CN(C)CCCOC(=O)c1ccccc1Cl | 0.8 | 19.9 | 22.5 | 0.8
CSCCC1(C(=O)O)NC(c2ccccc2O)C2C(=O)N(C(C)C)C(=O)C21 (stereo not drawn) | 1.1 | 8.9 | -9.1 | 0.9
CCOC(=O)CCN(Cc1cccs1)S(=O)(=O)c1ccc(Cl)cc1 | 0.6 | 68.2* | 43.2 | 0.3
CCN1CCN(C(=O)c2cc3nc(-c4ccccc4)cc(C(F)(F)F)n3n2)CC1 | 1 | 13.9 | 3.3 | 0.9
CC1(C)NC(=O)N(CC(O)Cn2nnc3ccccc32)C1=O (stereo not drawn) | 0.7 | 68.7* | 33.1 | 0.3
CC(=O)c1cccc(NC(=O)NC(C)C2CCCO2)c1 (stereo not drawn) | 1.1 | 1.3 | -8.7 | 1
O=C(CN1C(=O)NC2(CCOc3ccccc32)C1=O)Nc1ccc2c(c1)OCCO2 (stereo not drawn) | 0.5 | 3.8 | 50.1* | 1
CCC(=O)N1CCc2cc(S(=O)(=O)NC(CC(C)C)C(=O)N3CCc4ccccc43)ccc21 (stereo not drawn) | 0.8 | 52.0* | 24.3 | 0.5
CCOC(=O)/C=C1\NC(=O)C(C)S1 (stereo not drawn) | 2.1* | 4.9 | -109.5 | 1
O=C(c1cccs1)N1N=C(c2ccccc2)CC1c1ccccc1 (stereo not drawn) | 0.1 | 68.5* | 95.0* | 0.3
c1ccc(COn2c(-c3ccccc3)nc3c2CCc2nonc2-3)cc1 | 1.1 | 2.1 | -7.9 | 1
CC1=C(C(=O)OC(C)C)C(c2c(O)ccc3ccccc23)NC(=O)N1 (stereo not drawn) | 0.9 | 86.4* | 6.5 | 0.1
CC(=O)C1=C(C)NC(SCC(N)=O)=C(C#N)C1c1cccnc1 (stereo not drawn) | 1 | 3.8 | 3.5 | 1
Cc1ccc(C2CC(=O)N(c3ccc(F)cc3)C3=C2C(=O)CCC3)cc1 (stereo not drawn) | 0.7 | 16.8 | 28.8 | 0.8
Cc1c(C(=O)O)oc2ccc(S(=O)(=O)NCc3ccc(F)cc3)cc12 | 0.3 | -7.0 | 71.5* | 1.1
C[C@@]12CC(=O)NC1N(C(=O)c1cccc(C(F)(F)F)c1)C(c1ccccc1O)C2 (stereo partly drawn) | 0.3 | 55.6* | 69.1* | 0.4
COc1ccc(S(=O)(=O)NC2CC3CCC2C3)cc1Cl (stereo not drawn) | 1.6 | 46.8 | -59.9 | 0.5
CC(=N\Nc1ccccc1)/C(=N/O)C(=O)Nc1ccccc1 | 1 | 6.6 | -0.1 | 0.9
SMILES | CYP2C9 activ | CYP2C19 inhib | CYP2C9 inhib | CYP2C19 act
O=C(CSC1=NCCS1)N1CCN(c2ccc(Cl)cc2)CC1 | 0.8 | 62.0* | 16.2 | 0.4
CC(C)(C)NC(=O)C(c1ccncc1)N(C(=O)Cn1nnc(-c2cccs2)n1)C1CCCCC1 (stereo not drawn) | 0.2 | 68.6* | 75.6* | 0.3
COCCCn1c(-c2ccc(OC)cc2)nc2nc3ccccc3nc21 | 1.2 | 0.0 | -20.8 | 1
Cc1ccc(C)c(C(=O)CSc2nnnn2-c2cccnc2)c1 | 0.8 | 35.9 | 24.2 | 0.6
CC(C)CCn1c(Oc2ccccc2Cl)nc2c1c(=O)n(C)c(=O)n2C | 0.2 | 5.2 | 84.8* | 0.9
CCOC(=O)c1c(-c2cccc(C)c2)csc1NC(=O)C1CC=CCC1C(=O)O (stereo not drawn) | 1 | 0.0 | 1.2 | 1
COc1ccc(S(=O)(=O)NC2CCCC2)c(Cl)c1Cl | 0.5 | 97.8* | 54.3* | 0
O=C(CN(c1ccccc1F)S(=O)(=O)c1ccccc1)N1CCCCCC1 | 1.2 | 2.5 | -19.3 | 1
CCn1c(N)c(C(=O)NCC2CCCO2)sc1=S (stereo not drawn) | 0.9 | 9.8 | 8.1 | 0.9
CC(C)C(=O)Nc1ccc2c(c1)C(=O)N(CCC(=O)O)C2=O | 1 | -4.8 | -3.7 | 1

High-throughput results deposited in PubChem BioAssay by Sanford-Burnham Center for Chemical Genomics.
